Laboratory results: PubChem BioAssay (NCATS)
Results filed as inconclusive are left out. A number with no mark means an inactive call. Calls come from the whole dose curve; as a rule, active = well fitted curve in the direction sought with a large enough effect; inconclusive = small, poorly fitted or top-dose-only effect, or another doubt; inactive = no such curve, though single readings can be large or run the other way.

Target: Metallo-beta-lactamase type 2 (Klebsiella pneumoniae) (UniProt C7C422)
Sequence (C7C422 whole entry, looked up): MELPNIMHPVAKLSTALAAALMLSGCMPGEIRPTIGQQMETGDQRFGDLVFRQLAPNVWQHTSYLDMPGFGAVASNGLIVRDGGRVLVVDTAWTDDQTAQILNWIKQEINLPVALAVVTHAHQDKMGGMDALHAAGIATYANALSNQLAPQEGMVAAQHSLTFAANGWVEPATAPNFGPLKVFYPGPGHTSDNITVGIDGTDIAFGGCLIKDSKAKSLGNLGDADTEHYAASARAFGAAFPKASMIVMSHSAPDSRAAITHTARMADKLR
Assay: qHTS to identify inhibitors of the New Delhi Metallo-beta-lactamase (NDM): assay validation screen against the NCATS LOPAC Collection (AID 1794843)
Conditions: NDM-1 enzyme, nitrocefin hydrolysis, absorbance 485 nm; series mostly up to 38.4 µM; activity change, negative = inhibition: at the top concentration
Procedure, shortened: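 Absorbance at 485 nm from nitrocefin turnover (50 uM solution added), read at plateau, gives the read-out. Compounds in DMSO were incubated first with 2 nM final NDM-1 in pH 7.0 HEPES buffer containing 1 uM ZnSO4 and 0.01% Tween20.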
% is set by controls: 0 for no effect and ±100 for the full control effect.

| SMILES | activity change, negative = inhibition |
| --- | --- |
| O=c1ccc2c(OCCCCc3ccccc3)c3ccoc3cc2o1 | -0.209% |
| CC1CCN(CC[C@H]2CCCN2S(=O)(=O)c2cccc(O)c2)CC1 | -7.31% |
| N[C@@H](CS(=O)O)C(=O)O | -28.2% |
| CC1=C(/C=C/C(C)=C/C=C/C(C)=C\C(=O)O)C(C)(C)CCC1 | -10.1% |
| CCCCCCCCCCCCCCSCC(=O)O | -6.49% |
| COc1cc(C(O)CO)ccc1O (configuration not stated) | -0.121% |
| COC(=O)C(N)Cc1ccc(Cl)cc1 (configuration not stated) | -1.38% |
| O=C(O)[C@H]1NCCC[C@H]1C(=O)O | 2.92% |
| O=C(O)c1ccccc1Nc1ccccc1 | 2.71% |
| Nc1nc2[nH]c(=O)cnc2c(=O)[nH]1 | 0.0494% |
| CCCn1c(=O)c2[nH]c(C3CCCC3)nc2n(CCC)c1=O | 1.2% |
| O=c1onc2n1-c1cc(Br)ccc1OC2 | 5.76% |
| c1ccc(C(NCc2cccnc2)(c2ccccc2)c2ccccc2)cc1 | -0.556% |
| C=C1C(=O)O[C@@H]2[C@H]3O[C@]3(C)CCC=C(C)CC[C@@H]12 | 3.27% |
| C=CC[C@H](N)C(=O)O | -7.22% |
| C#CC(N)CCC(=O)O (configuration not stated) | -1.47% |
| COc1cc(/C=C(\C#N)C(=O)Nc2nnc(C(F)(F)F)s2)ccc1OCc1ccc(C(F)(F)F)cc1C(F)(F)F | 0.0461% |
| Cn1c(=O)c2c(nc(/C=C/c3cccc(Cl)c3)n2C)n(C)c1=O | -6.93% |
| CC(=O)O[C@H]1Cc2ccccc2N(C(N)=O)c2ccccc21 | -0.59% |
| CC(=O)NCCc1c[nH]c2ccc(O)cc12 | -1.51% |
| O=[N+]([O-])c1cccc2c(Br)[nH]nc12 | 3.69% |
| O=c1[nH]c2ccccc2c2ccccc12 | 2.13% |
